The target of test [1] is Tyrosine-protein kinase receptor UFO (Homo sapiens) (UniProt P30530). The note with it: at 1 µM.
Test [2] addresses Tyrosine-protein kinase Blk (Homo sapiens) (UniProt P51451). The following applies: at 0.1 µM.
Test [3] has the same target. The following applies: at 1 µM.
For test [4], the target named is T1, Cytoplasmic tyrosine-protein kinase BMX (Homo sapiens) (UniProt P51813).
T1 sequence (whole entry): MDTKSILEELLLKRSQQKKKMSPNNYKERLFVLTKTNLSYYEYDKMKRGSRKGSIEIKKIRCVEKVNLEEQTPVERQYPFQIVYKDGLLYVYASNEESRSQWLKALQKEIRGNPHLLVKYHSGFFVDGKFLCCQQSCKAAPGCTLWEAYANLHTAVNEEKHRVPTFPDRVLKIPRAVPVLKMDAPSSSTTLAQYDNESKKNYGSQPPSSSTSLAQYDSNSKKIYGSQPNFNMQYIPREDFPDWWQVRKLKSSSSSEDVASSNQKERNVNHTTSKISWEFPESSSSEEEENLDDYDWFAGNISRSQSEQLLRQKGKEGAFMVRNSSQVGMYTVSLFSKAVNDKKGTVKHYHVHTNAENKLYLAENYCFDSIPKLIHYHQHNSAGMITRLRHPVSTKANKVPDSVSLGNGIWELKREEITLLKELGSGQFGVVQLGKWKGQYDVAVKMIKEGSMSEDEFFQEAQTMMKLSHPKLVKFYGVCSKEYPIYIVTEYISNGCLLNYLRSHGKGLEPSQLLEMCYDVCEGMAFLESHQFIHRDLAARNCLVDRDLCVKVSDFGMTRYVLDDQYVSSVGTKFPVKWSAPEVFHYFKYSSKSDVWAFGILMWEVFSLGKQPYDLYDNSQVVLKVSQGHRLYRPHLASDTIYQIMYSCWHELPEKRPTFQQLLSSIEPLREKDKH
The note with it: at 0.1 µM.

Test [5] deals with T1, Cytoplasmic tyrosine-protein kinase BMX (Homo sapiens). The following applies: at 1 µM.
For test [6], the target named is Protein-tyrosine kinase 6 (Homo sapiens) (UniProt Q13882). The note with it: at 0.1 µM.
Test [7] shares this target. The note with it: at 1 µM.
Test [8] deals with Tyrosine-protein kinase BTK (Homo sapiens) (UniProt Q06187). The note with it: at 0.1 µM.
Test [9] shares this target. The following applies: at 1 µM.
The target of test [10] is Tyrosine-protein kinase CSK (Homo sapiens) (UniProt P41240). The following applies: at 0.1 µM.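 Also: value given is the averaged percent inhibition of CSK kinase activity, from the GSK PKIS kinase inhibitor set screening panel.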
Tyrosine-protein kinase CSK (Homo sapiens), sequence (P41240 2-450 limits assumed): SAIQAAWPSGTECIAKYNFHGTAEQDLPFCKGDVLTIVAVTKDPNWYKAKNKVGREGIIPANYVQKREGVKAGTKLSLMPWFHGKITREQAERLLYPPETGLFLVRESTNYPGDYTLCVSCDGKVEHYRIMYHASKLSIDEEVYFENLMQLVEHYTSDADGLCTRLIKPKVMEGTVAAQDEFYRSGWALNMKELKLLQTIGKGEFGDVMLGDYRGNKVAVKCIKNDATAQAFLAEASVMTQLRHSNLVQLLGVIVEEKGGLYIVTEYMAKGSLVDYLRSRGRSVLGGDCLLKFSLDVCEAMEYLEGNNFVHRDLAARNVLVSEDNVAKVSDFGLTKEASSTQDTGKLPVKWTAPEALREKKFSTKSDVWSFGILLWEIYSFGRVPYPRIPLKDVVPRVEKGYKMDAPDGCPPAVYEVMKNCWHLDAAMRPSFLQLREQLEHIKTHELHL

Tyrosine-protein kinase receptor UFO (Homo sapiens), sequence (P30530 whole entry): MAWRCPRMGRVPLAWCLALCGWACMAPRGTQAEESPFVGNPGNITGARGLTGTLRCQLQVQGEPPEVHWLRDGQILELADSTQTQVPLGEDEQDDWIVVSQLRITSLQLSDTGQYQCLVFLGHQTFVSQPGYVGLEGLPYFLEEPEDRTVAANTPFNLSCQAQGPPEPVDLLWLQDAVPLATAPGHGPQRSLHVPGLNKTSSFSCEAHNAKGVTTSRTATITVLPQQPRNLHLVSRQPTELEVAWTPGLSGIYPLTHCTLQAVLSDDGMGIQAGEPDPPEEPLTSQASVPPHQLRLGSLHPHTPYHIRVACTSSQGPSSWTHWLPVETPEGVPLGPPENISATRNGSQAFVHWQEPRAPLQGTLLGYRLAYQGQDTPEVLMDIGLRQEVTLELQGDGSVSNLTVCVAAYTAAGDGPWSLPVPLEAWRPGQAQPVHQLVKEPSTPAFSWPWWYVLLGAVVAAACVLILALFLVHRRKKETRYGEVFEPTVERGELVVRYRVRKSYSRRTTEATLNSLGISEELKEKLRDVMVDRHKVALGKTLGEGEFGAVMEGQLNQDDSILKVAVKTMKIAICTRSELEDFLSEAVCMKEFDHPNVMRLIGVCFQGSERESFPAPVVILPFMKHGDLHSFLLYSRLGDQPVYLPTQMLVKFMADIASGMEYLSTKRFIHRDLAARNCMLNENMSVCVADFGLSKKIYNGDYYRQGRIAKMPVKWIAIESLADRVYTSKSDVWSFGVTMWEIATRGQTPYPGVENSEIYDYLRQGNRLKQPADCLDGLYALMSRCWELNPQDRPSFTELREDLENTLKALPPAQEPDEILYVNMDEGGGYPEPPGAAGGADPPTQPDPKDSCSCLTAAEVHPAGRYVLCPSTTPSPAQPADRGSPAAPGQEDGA
Tyrosine-protein kinase Blk (Homo sapiens), sequence (P51451 2-505 limits assumed): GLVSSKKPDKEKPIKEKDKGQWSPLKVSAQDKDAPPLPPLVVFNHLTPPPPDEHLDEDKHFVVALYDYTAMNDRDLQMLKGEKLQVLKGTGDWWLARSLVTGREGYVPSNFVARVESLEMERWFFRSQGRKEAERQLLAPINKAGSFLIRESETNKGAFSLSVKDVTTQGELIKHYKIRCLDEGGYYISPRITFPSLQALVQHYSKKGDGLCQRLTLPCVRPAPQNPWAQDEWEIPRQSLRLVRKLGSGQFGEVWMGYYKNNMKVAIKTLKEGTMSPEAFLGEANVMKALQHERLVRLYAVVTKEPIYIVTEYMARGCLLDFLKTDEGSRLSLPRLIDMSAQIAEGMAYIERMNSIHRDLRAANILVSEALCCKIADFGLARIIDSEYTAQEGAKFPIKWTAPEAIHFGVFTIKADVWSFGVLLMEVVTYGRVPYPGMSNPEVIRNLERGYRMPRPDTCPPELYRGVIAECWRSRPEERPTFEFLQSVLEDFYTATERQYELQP
Tyrosine-protein kinase BTK (Homo sapiens), sequence (Q06187 whole entry): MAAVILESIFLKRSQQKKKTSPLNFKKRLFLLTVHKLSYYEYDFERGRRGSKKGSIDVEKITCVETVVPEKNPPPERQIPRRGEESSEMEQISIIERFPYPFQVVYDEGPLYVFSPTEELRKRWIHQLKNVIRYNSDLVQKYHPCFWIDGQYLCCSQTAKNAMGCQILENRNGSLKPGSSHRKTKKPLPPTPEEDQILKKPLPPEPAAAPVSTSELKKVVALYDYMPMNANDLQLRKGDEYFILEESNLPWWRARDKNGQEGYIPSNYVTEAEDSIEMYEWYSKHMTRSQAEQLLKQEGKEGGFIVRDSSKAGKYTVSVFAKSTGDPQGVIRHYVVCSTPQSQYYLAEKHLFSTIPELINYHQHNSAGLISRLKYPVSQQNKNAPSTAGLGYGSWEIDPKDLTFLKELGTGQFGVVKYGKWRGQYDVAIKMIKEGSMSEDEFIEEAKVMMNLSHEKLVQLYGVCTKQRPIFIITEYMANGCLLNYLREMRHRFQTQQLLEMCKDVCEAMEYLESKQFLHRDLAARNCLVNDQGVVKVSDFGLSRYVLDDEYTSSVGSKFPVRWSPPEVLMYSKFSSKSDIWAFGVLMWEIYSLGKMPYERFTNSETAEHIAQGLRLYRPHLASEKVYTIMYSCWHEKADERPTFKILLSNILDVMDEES
Protein-tyrosine kinase 6 (Homo sapiens), sequence (Q13882 whole entry, looked up): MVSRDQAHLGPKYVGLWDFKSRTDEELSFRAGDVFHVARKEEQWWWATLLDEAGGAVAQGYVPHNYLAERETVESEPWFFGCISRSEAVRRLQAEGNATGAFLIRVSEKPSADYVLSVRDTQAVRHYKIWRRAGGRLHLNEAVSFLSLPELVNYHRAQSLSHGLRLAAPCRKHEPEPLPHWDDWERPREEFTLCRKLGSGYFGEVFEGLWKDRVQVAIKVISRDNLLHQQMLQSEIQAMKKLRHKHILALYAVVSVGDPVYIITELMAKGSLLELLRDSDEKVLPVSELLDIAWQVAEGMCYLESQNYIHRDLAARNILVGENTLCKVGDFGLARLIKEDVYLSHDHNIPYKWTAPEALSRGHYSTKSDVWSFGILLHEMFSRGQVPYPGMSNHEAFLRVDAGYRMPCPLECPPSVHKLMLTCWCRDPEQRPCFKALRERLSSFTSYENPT

On to `CCS(=O)(=O)c1ccc(OC)c(Nc2ncc(-c3cccc(-c4ccccc4F)c3)o2)c1`, for which the inhibition (as a rule, the relative decrease from the control value, in per cent) in [1] was 2.28%; in [2], 8.74%; in test [3] it was 55.5%; in test [4], -4.54%; in test [5], 9.3%; in [6], 1.06%. The inhibition is 10.8% in [7], -0.93% in [8], 3.93% in [9] and 0.57% in [10].
As to `C/C(Nc1ccc(S(N)(=O)=O)cc1)=C1/C(=O)Nc2ccccc21`, the inhibition in test [1] was 10.5%; in [2], -0.72%; in test [3], 12%; in [4], -4.07%; in [5], -0.17%; in [6] it was -2.78%. Moreover, the inhibition is -1.43% in test [7], -2.32% in test [8], -1.09% in [9] and -5.47% in [10].
Consider `NC(=O)Cc1ccccc1Oc1nccc(-c2c(-c3ccc(F)cc3)ncn2C2CCNCC2)n1`, for which the inhibition was found to be 1.68% in test [1]; 1.46% in [2]; 2.66% in test [3]; 7.68% in test [4]; 3.56% in [5]; 2.9% in test [6]. Moreover, the inhibition is 1.21% in test [7], 1.29% in [8], 0.76% in test [9] and 0.51% in test [10].
On to `NS(=O)(=O)c1ccc(N/N=C2\C(=O)Nc3ccc(-c4cnco4)cc32)cc1`, for which the inhibition was -1.27% in [1]; -1.23% in [2]; 10.4% in [3]; 0.98% in test [4]; 5.77% in test [5]; 3.53% in [6]. The inhibition is 4.99% in test [7], -4.28% in test [8], -2.57% in test [9] and 2.16% in test [10].
Consider `CNC(=O)c1cncc(/C=C/c2c(C)cccc2C)c1`, for which the inhibition in [1] is 3.27%; in test [2], -1.68%; in [3], 16.2%; in test [4], 6.81%; in test [5], 42.4%; in test [6] it was 13.4%. The inhibition in [7] was 61.9%; in test [8] it was -1.07%; in test [9], 7.27%; in test [10] it was 5.83%.
Regarding `NS(=O)(=O)c1ccc(Nc2cc(-c3ccc(O)c(F)c3)n[nH]2)cc1`, the inhibition in test [1] was 1.05%; in test [2] it was -1.01%; in [3], 12.1%; in [4], -5.24%; in test [5] it was -1.41%; in [6], -4.55%. Also, the inhibition is -9.05% in [7], -1.3% in [8], -0.82% in [9] and -8.87% in test [10].
As for `COc1cc(Nc2ncc(-c3ccccc3)o2)cc(OC)c1OC`, the inhibition in [1] was -1.68%; in test [2], 4.17%; in [3], 41.1%; in test [4], 2.78%; in [5] it was 8.49%; in test [6], 0.16%. Moreover, the inhibition in test [7] was 4.16%; in [8] it was -0.88%; in test [9], 0.25%; in test [10], -1.07%.
Turning to `Clc1ccc(CNc2nccc(-c3cnn4ncccc34)n2)cc1`, the inhibition in test [1] is 2.45%; in test [2], 1.31%; in [3], 3.34%; in test [4], -1.56%; in test [5] it was 2.62%; in test [6] it was 0.74%. The inhibition was 3.52% in test [7], 0.65% in [8], 1.7% in [9] and 3.92% in test [10].
Regarding `Cc1ccc(C(=O)NC2CCC2)cc1-c1ccc(C(=O)NCC2CC2)cc1`, the inhibition is -1.14% in test [1]; 2.1% in test [2]; 1.49% in test [3]; 8.25% in test [4]; 2.61% in [5]; 1.28% in test [6]. Besides, the inhibition in test [7] is 1.95%; in test [8], 0.87%; in test [9], 0.88%; in test [10] it was -0.66%.
On to `COc1cc(N2CCN(C(C)C)CC2)ccc1Nc1nc(Nc2ccc(F)cc2C(=O)NC[C@@H](O)CO)c2cc[nH]c2n1`, for which the inhibition in test [1] is 7.75%; in [2], -1.34%; in [3] it was 0.03%; in test [4], 3.82%; in test [5], 4.34%; in test [6], 4.82%. For the same compound, the inhibition in test [7] was 7.68%; in [8] it was -2.66%; in [9] it was -4.6%; in [10], 5.74%.
For `FC(F)(F)c1cccc(Nc2nccc(-c3cnn4nc(-c5ccccc5)ccc34)n2)c1`, the inhibition in [1] was -4.33%; in test [2], 0.07%; in test [3], -0.26%; in test [4], 1.76%; in [5], 0.63%; in [6] it was -1.81%. Moreover, the inhibition in test [7] was 2.26%; in test [8], 0.03%; in test [9] it was -0.49%; in test [10] it was 4.19%.
For the compound `NS(=O)(=O)c1ccc(N/N=C2\C(=O)Nc3ccc(C(=O)NCCCn4ccnc4)cc32)cc1`, the inhibition in test [1] was determined as 3.27%; in test [2], 2.75%; in [3], 12.2%; in test [4] it was 10.2%; in test [5] it was 8.26%; in [6], 4.87%. Moreover, the inhibition in [7] was 6.65%; in [8] it was -1.04%; in [9], 0.06%; in test [10], 2.76%.
For the compound `O=C(Nc1n[nH]c2cc(-c3cc(F)ccc3F)ccc12)C1CC1`, the inhibition in [1] is -2.71%; in test [2], 1.38%; in test [3], 4.54%; in test [4] it was 1.69%; in [5], 3.35%; in test [6], 1.78%. The inhibition in test [7] was 2.23%; in [8], -1.19%; in test [9], -2.01%; in test [10] it was 3.87%.
As for `COc1ccc2ncn(-c3cc(O[C@H](C)c4ccccc4Cl)c(C(N)=O)s3)c2c1`, the inhibition in test [1] was -8.67%; in [2] it was -1.08%; in test [3], -2.12%; in test [4], 3.14%; in test [5], 4.61%; in test [6], -0.06%. Moreover, the inhibition is 4.71% in test [7], -4.3% in test [8], -3.34% in [9] and 4.64% in test [10].
Regarding `CN(C)CCOc1ccc(-c2cc(-c3ccc4c(c3)CCC4=NO)c(-c3ccncc3)o2)cc1`, the inhibition in [1] was 2.27%; in test [2], -0.19%; in test [3], 6.21%; in test [4], -1.43%; in test [5], 1.43%; in test [6], 1.76%. In addition, the inhibition in test [7] is 15%; in test [8], 0.42%; in test [9], 2.57%; in [10], -2.53%.
For the compound `NC(=O)c1cc(-c2ccncc2)cc(-c2ccccc2)c1N`, the inhibition in test [1] is -6.8%; in test [2] it was 3.86%; in [3], 17.5%; in [4], 11.8%; in [5] it was 49.6%; in test [6] it was 5.89%. Besides, the inhibition in test [7] turned out to be 36.9%; in test [8], 1.6%; in [9], 11.8%; in [10], 5.98%.
For the compound `COc1ccc2cc(-c3c(-c4ccncc4)nc(-c4ccc([S+](C)[O-])cc4C)n3C)ccc2c1` (stereo not given), the inhibition is 1.82% in [1]; -0.17% in test [2]; 4.39% in test [3]; 0.28% in test [4]; 0.8% in [5]; 24.7% in test [6]. Besides, the inhibition was 81.2% in test [7], -0.17% in test [8], 0.66% in test [9] and -0.71% in [10].

These data come from ChEMBL document CHEMBL1961873, “Compounds: GSK PKIS; Assays: Nanosyn kinase panel” (2012).
